# Test results from PubChem BioAssay AID1159580 (chemical genetic matrix, 2015).
# “And” between values parts separate entries of the source, which are not always exact repeats. Equal entries are not always repeated. In all, about 5,500 compounds went through this assay and about 2,000 (36%) were called active. Roughly 18% stayed inconclusive and do not appear here. The list shows a part of the results. Values without a mark were called inactive. Rule as the data show it: active = normalized growth mostly below about 0.91 (no sharp cut-off); inconclusive = no clear call, values can overlap the other calls; inactive = mostly above about 0.92.
# Experiment: chemical genetic growth profiling, strain panel (AID 1159580);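 also: tested at 20 µM; growth read once vehicle control cultures reached saturation at 30 °C; 1 = growth at the plate median or of vehicle wells; lower values mean less growth of the strain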
# Settings: S. cerevisiae deletion strains, growth OD
structure (smiles),measurement,setting,value
COc1ccc(CCN2CCC(Nc3nc4ccccc4n3Cc3ccc(F)cc3)CC2)cc1,normalized growth,"locus YAL021C, strain ccr4, hits give low values",0.721 (active)
same,normalized growth,"locus YAL026C, strain drs2, hits give low values",0.783 (active)
same,normalized growth,"locus YAL030W, strain snc1, hits give low values",0.988
same,normalized growth,"locus YBL061C, strain skt5, hits give low values",0.969
same,normalized growth,"locus YBR009C, strain hhf1, hits give low values",0.936
same,normalized growth,"locus YBR021W, strain FUR4, hits give low values",0.821 (active)
same,normalized growth,"locus YBR023C, strain chs3, hits give low values",0.959
same,normalized growth,"locus YBR171W, strain sec66, hits give low values",0.992
same,normalized growth,"locus YBR229C, strain ROT2, hits give low values",0.972
same,normalized growth,"locus YBR231C, strain swc5, hits give low values",0.981
same,normalized growth,"locus YBR279W, strain paf1, hits give low values",0.954
same,normalized growth,"locus YCL011C, strain gbp2, hits give low values",0.935
same,normalized growth,"locus YCL016C, strain dcc1, hits give low values",0.919
same,normalized growth,"locus YCL029C, strain bik1, hits give low values",0.983
same,normalized growth,"locus YCL061C, strain MRC1, hits give low values",0.96
same,normalized growth,"locus YCL069W, strain vba3, hits give low values",0.953
same,normalized growth,"locus YCR088W, strain abp1, hits give low values",0.924
same,normalized growth,"locus YDL005C, strain med2, hits give low values",0.967
same,normalized growth,"locus YDL035C, strain GPR1, hits give low values",0.972
same,normalized growth,"locus YDL040C, strain nat1, hits give low values",0.985
same,normalized growth,"locus YDL074C, strain BRE1, hits give low values",0.935
same,normalized growth,"locus YDL101C, strain DUN1, hits give low values",0.984
same,normalized growth,"locus YDL134C, strain PPH21, hits give low values",0.983
same,normalized growth,"locus YDL185W, strain tfp1, hits give low values",0.984
same,normalized growth,"locus YDL192W, strain arf1, hits give low values",0.986
same,normalized growth,"locus YDR001C, strain nth1, hits give low values",0.972
same,normalized growth,"locus YDR069C, strain doa4, hits give low values",0.874 (active)
same,normalized growth,"locus YDR101C, strain arx1, hits give low values",0.992
same,normalized growth,"locus YDR137W, strain rgp1, hits give low values",1.18 [resistant] (active)
same,normalized growth,"locus YDR150W, strain NUM1, hits give low values",1
same,normalized growth,"locus YDR159W, strain sac3, hits give low values",0.986
same,normalized growth,"locus YDR162C, strain NBP2, hits give low values",0.986
same,normalized growth,"locus YDR195W, strain ref2",0.971
same,normalized growth,"locus YDR297W, strain sur2, hits give low values",0.999
same,normalized growth,"locus YDR318W, strain mcm21, hits give low values",0.984
same,normalized growth,"locus YDR334W, strain swr1, hits give low values",0.979
same,normalized growth,"locus YDR335W, strain msn5, hits give low values",0.959
same,normalized growth,"locus YDR388W, hits give low values",0.687 (active)
same,normalized growth,"locus YDR392W, strain spt3, hits give low values",0.742
same,normalized growth,"locus YDR502C, strain sam2, hits give low values",0.977
same,normalized growth,"locus YEL003W, strain gim4, hits give low values",0.96
same,normalized growth,"locus YEL037C, strain rad23, hits give low values",0.867 (active)
same,normalized growth,"locus YEL061C, strain CIN8 (second series), hits give low values",0.981
same,normalized growth,"locus YEL061C, strain CIN8, hits give low values",0.993
same,normalized growth,"locus YER015W, strain faa2, hits give low values",0.93
same,normalized growth,"locus YER016W, strain bim1, hits give low values",0.911 (active)
same,normalized growth,"locus YER110C, hits give low values",0.992
same,normalized growth,"locus YER111C, strain swi4, hits give low values",0.962
same,normalized growth,"locus YER155C, strain BEM2 (second series), hits give low values",0.822 (active)
same,normalized growth,"locus YER155C, strain BEM2, hits give low values",0.991
same,normalized growth,"locus YER167W, strain BCK2, hits give low values",0.973
same,normalized growth,"locus YFR010W, strain ubp6, hits give low values",0.838 (active)
same,normalized growth,"locus YGL078C, strain dbp3, hits give low values",0.985
same,normalized growth,"locus YGL086W, strain mad1, hits give low values",1.02
same,normalized growth,"locus YGL167C, strain pmr1, hits give low values",1
same,normalized growth,"locus YGL173C, strain kem1, hits give low values",0.982
same,normalized growth,"locus YGL227W, strain vid30, hits give low values",0.981
same,normalized growth,"locus YGL240W, strain doc1, hits give low values",0.978
same,normalized growth,"locus YGL248W, strain PDE1, hits give low values",0.985
same,normalized growth,"locus YGL253W, strain hxk2, hits give low values",0.904 (active)
same,normalized growth,"locus YGR135W, strain pre9, hits give low values",0.877 (active)
same,normalized growth,"locus YGR229C, strain SMI1, hits give low values",0.971
same,normalized growth,"locus YGR252W, strain gcn5, hits give low values",0.9
same,normalized growth,"locus YHR013C, strain ard1, hits give low values",0.857
same,normalized growth,"locus YHR027C, strain rpn1, hits give low values",0.954
same,normalized growth,"locus YHR030C, strain SLT2, hits give low values",0.997 and 0.996
same,normalized growth,"locus YHR079C, strain IRE1 (second series), hits give low values",0.984
same,normalized growth,"locus YHR079C, strain IRE1, hits give low values",0.972
same,normalized growth,"locus YHR094C, strain hxt1, hits give low values",0.986
same,normalized growth,"locus YHR129C, strain ARP1, hits give low values",0.988
same,normalized growth,"locus YHR142W, strain chs7, hits give low values",0.888
same,normalized growth,"locus YHR200W, strain rpn10, hits give low values",0.994
same,normalized growth,"locus YIL066C, strain RNR3, hits give low values",0.974
same,normalized growth,"locus YIL073C, strain SPO22, hits give low values",1.74 [resistant] (active)
same,normalized growth,"locus YIL125W, strain kgd1, hits give low values",0.993
same,normalized growth,"locus YIR030C, strain dcg1, hits give low values",0.99
same,normalized growth,"locus YJL092W, strain hpr5, hits give low values",0.917 (active)
same,normalized growth,"locus YJL095W, strain BCK1 (second series), hits give low values",0.991
same,normalized growth,"locus YJL095W, strain BCK1, hits give low values",0.923 and 0.988
same,normalized growth,"locus YJL115W, strain asf1, hits give low values",0.976
same,normalized growth,"locus YJL129C, strain trk1, hits give low values",0.972
same,normalized growth,"locus YJL134W, strain LCB3, hits give low values",0.998
same,normalized growth,"locus YJL154C, strain vps35, hits give low values",0.962
same,normalized growth,"locus YJL164C, strain tpk1, hits give low values",0.957
same,normalized growth,"locus YJL166W, strain qcr8, hits give low values",0.974
same,normalized growth,"locus YJL168C, strain set2, hits give low values",0.994
same,normalized growth,"locus YJL187C, strain SWE1 (second series), hits give low values",0.976
same,normalized growth,"locus YJL187C, strain SWE1, hits give low values",0.982
same,normalized growth,"locus YJR043C, strain POL32, hits give low values",0.998
